PubChem BioAssay (EPA / NIEHS)
Active and inactive are the calls of the source. The calls were made as follows: active = hit-call score of the fitted dose curve at least 0.9, where 1 is the maximum; inactive = score below 0.9.

Legend:
Details in all cases: mRNA level, 48 h; actives raise or lower the signal
[1] = read-out: Glutamate-cysteine ligase catalytic (GCLC), GCLC (gene 2729); experiment: LTEA_HepaRG_GCLC: Life Technologies and Expression Analysis (LTEA) Assay for Glutamate-cysteine ligase catalytic (GCLC) using HepaRG (AID 2283498)
In short: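 HepaRG, 48 h exposure, 8-pt half-log series from 100 uM, 0.5% DMSO vehicle; TaqMan qRT-PCR for GCLC mRNA, housekeeping-normalized; bidirectional curve fit vs DMSO baseline.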

[2] = read-out: growth arrest and DNA damage 45 (GADD45G), GADD45G (gene 10912); experiment: LTEA_HepaRG_GADD45G: Life Technologies and Expression Analysis (LTEA) Assay for growth arrest and DNA damage 45 (GADD45G) using HepaRG (AID 2283499)
In short: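 Concentration-response in HepaRG: 48 h dosing, 0.5% DMSO, highest level 100 uM. GADD45G expression by qRT-PCR, normalised to endogenous controls; bidirectional fit to DMSO.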

[3] = read-out: Glutamate-cysteine ligase regulatory (GCLM), GCLM (gene 2730); experiment: LTEA_HepaRG_GCLM: Life Technologies and Expression Analysis (LTEA) Assay for Glutamate-cysteine ligase regulatory (GCLM) using HepaRG (AID 2283500)
In short: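 Endpoint is GCLM transcript level by qRT-PCR, normalized to three housekeeping genes, after 48 h chemical exposure of human HepaRG cells (0.5% DMSO vehicle, top 100 uM, half-log dilutions). Fitting was bidirectional relative to DMSO.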

[4] = read-out: Glutathione S-transferase M3 (GSTM3), GSTM3 (gene 2947); experiment: LTEA_HepaRG_GSTM3: Life Technologies and Expression Analysis (LTEA) Assay for Glutathione S-transferase M3 (GSTM3) using HepaRG (AID 2283501)
In short: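 Expression of GSTM3 is determined by qRT-PCR in human liver HepaRG cells treated 48 h with an 8-point half-log range from 100 uM in 0.5% DMSO.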

[5] = read-out: Heat shock 70 kDa protein 1 (HSPA1A), gene 3303; experiment: LTEA_HepaRG_HSPA1A: Life Technologies and Expression Analysis (LTEA) Assay for Heat shock 70 kDa protein 1 (HSPA1A) using HepaRG (AID 2283502)
In short: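 Cells were plated and cultured for 48 h, then switched to serum-free induction medium. Chemicals were added at eight half-log concentrations up to 100 uM for 48 h. RNA was then isolated and HSPA1A measured by qRT-PCR with bidirectional curve fitting against DMSO.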

[6] = read-out: Hypoxia-inducible factor 1-alpha (Homo sapiens) (UniProt Q16665); experiment: LTEA_HepaRG_HIF1A: Life Technologies and Expression Analysis (LTEA) Assay for Hypoxia-inducible factor 1 (HIF1A) Trancription factor using HepaRG (AID 2283503)
In short: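 HIF1A transcript level read by qRT-PCR (ACTB, GAPDH, POLR2A normalization) after 48 h chemical exposure of HepaRG cultures. Eight half-log concentrations, top 100 uM, 0.5% DMSO vehicle, duplicates; bidirectional curve fit against DMSO baseline.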

[7] = read-out: 3-Hydroxy-3-Methylglutaryl-CoA Synthase 2 (HMGCS2), HMGCS2 (gene 3158); experiment: LTEA_HepaRG_HMGCS2: Life Technologies and Expression Analysis (LTEA) Assay for 3-Hydroxy-3-Methylglutaryl-CoA Synthase 2 (HMGCS2) using HepaRG (AID 2283504)
In short: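 This steatosis marker was read as HMGCS2 mRNA change in HepaRG cells treated 48 h with up to 100 uM chemical. Normalisation used housekeeping genes; activity in either direction was fitted relative to 0.5% DMSO vehicle.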

HGF (gene 3082) = experiment: LTEA_HepaRG_HGF: Life Technologies and Expression Analysis (LTEA) Assay for Hepatocyte Growth Facto (HGF) using HepaRG (AID 2283505)
In short: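 Using HepaRG monolayers kept in 0.5% DMSO, chemicals were tested in duplicate over eight half-log concentrations from 100 uM for 48 h. Endpoint: HGF mRNA change relative to DMSO, normalized to ACTB/GAPDH/POLR2A.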

[8] = read-out: Insulin Like Growth Factor 1 (IGF1), IGF1 (gene 3479); experiment: LTEA_HepaRG_IGF1: Life Technologies and Expression Analysis (LTEA) Assay for Insulin Like Growth Factor 1 (IGF1) using HepaRG (AID 2283506)
In short: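 Cells are thawed, plated and cultured 48 h, then exposed in duplicate to chemical (highest 100 uM, half-log steps, 0.5% DMSO) for another 48 h. Total RNA is analysed by Fluidigm qRT-PCR for IGF1 expression relative to vehicle.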

[9] = read-out: Intercellular Adhesion Molecule 1 (ICAM1), ICAM1 (gene 3383); experiment: LTEA_HepaRG_ICAM1: Life Technologies and Expression Analysis (LTEA) Assay for Intercellular Adhesion Molecule 1 (ICAM1) using HepaRG (AID 2283507)
In short: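 Using the human liver line HepaRG, compounds are tested in duplicate over 48 h at concentrations up to 100 uM. Expression is determined by TaqMan qRT-PCR, normalized to endogenous controls, and analysed relative to 0.5% DMSO vehicle.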

[10] = read-out: Insulin-like growth factor-binding protein 1 (IGFBP1), IGFBP1 (gene 3484); experiment: LTEA_HepaRG_IGFBP1: Life Technologies and Expression Analysis (LTEA) Assay for Insulin-like growth factor-binding protein 1 (IGFBP1) using HepaRG (AID 2283508)
In short: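 HepaRG, 48 h, 8 conc. (max 100 uM, half-log), duplicates, 0.5% DMSO. Readout: TaqMan qRT-PCR, ACTB/GAPDH/POLR2A normalisation. Fit: bidirectional vs DMSO.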

[11] = read-out: Interleukin 6 (IL6), IL6 (gene 3569); experiment: LTEA_HepaRG_IL6: Life Technologies and Expression Analysis (LTEA) Assay for Interleukin 6 (IL6) using HepaRG (AID 2283509)
In short: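 qRT-PCR read-out of IL6 transcript, normalized to three housekeeping genes, after 48 h chemical exposure of HepaRG cells; 8-point half-log series, top 100 uM, 0.5% DMSO vehicle. Bidirectional curve fitting against DMSO baseline.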

[12] = read-out: Interleukin 6 Receptor (IL6R), IL6R (gene 3570); experiment: LTEA_HepaRG_IL6R: Life Technologies and Expression Analysis (LTEA) Assay for Interleukin 6 Receptor (IL6R) using HepaRG (AID 2283510);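 as to AC50: differentiated human HepaRG liver cells in serum-free induction medium; TaqMan qRT-PCR signal normalized to ACTB GAPDH and POLR2A housekeeping genes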
In short: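 Cells were thawed, plated and cultured 48 h, then medium was changed to serum-free induction medium. Chemicals were added in duplicate (100 uM top, half-log steps, 0.5% DMSO) for 48 h. Lysates were analyzed by qRT-PCR for IL6R expression.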

[13] = read-out: Potassium channel subfamily K member 1 (KCNK1), KCNK1 (gene 3775); experiment: LTEA_HepaRG_KCNK1: Life Technologies and Expression Analysis (LTEA) Assay for Potassium channel subfamily K member 1 (KCNK1) using HepaRG (AID 2283511)
In short: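 HepaRG, 48 h exposure, 8-pt half-log series top 100 uM, 0.5% DMSO vehicle, duplicates. Readout: KCNK1 transcript by qRT-PCR (Fluidigm array), housekeeping-normalized; bidirectional curve fit relative to DMSO baseline.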

[14] = read-out: JUN Transcription Factor, JUN (gene 3725); experiment: LTEA_HepaRG_JUN: Life Technologies and Expression Analysis (LTEA) Assay for JUN Transcription Factor using HepaRG (AID 2283513)
In short: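 Read-out is JUN transcript level by TaqMan qRT-PCR, normalized to ACTB, GAPDH and POLR2A, after 48 h chemical treatment of HepaRG cells. Concentration-response spanned eight half-log points up to 100 uM in 0.5% DMSO.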

[15] = read-out: Lipase C (LIPC), LIPC (gene 3990); experiment: LTEA_HepaRG_LIPC: Life Technologies and Expression Analysis (LTEA) Assay for Lipase C (LIPC) using HepaRG (AID 2283514)
In short: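 HepaRG, 48 h exposure, 8-pt half-log series from 100 uM in 0.5% DMSO, duplicates. Readout: LIPC mRNA by Fluidigm qRT-PCR, housekeeping-normalized (ACTB/GAPDH/POLR2A). Gain or loss fitted bidirectionally against DMSO baseline.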

[16] = read-out: Lipoprotein lipase (LPL), LPL (gene 4023); experiment: LTEA_HepaRG_LPL: Life Technologies and Expression Analysis (LTEA) Assay for Lipoprotein lipase (LPL) using HepaRG (AID 2283515)
In short: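 HepaRG, 48 h exposure, 8-pt half-log dilutions from 100 uM, 0.5% DMSO vehicle, duplicates; qRT-PCR (Fluidigm array) of LPL mRNA vs housekeeping genes; bidirectional curve fit relative to DMSO baseline.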

[17] = read-out: MicroRNA 122 (MIR122), gene 406906; experiment: LTEA_HepaRG_MIR122: Life Technologies and Expression Analysis (LTEA) Assay for MicroRNA 122 (MIR122) using HepaRG (AID 2283516); also: the transcript read is the microRNA miR-122
In short: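 Human liver HepaRG cultures receive test chemicals for 48 h at eight half-log concentrations from 100 uM. Expression is quantified by qRT-PCR with ACTB/GAPDH/POLR2A normalization and fitted bidirectionally against 0.5% DMSO.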

[18] = read-out: matrix metalloproteinase-10 (MMP10), MMP10 (gene 4319); experiment: LTEA_HepaRG_MMP10: Life Technologies and Expression Analysis (LTEA) Assay for matrix metalloproteinase-10 (MMP10) using HepaRG (AID 2283517)
In short: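 Transcript levels come from Fluidigm qRT-PCR normalized to three housekeeping genes, with curves fitted bidirectionally against 0.5% DMSO. Human HepaRG cells were dosed for 48 hours at concentrations up to 100 uM.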

[19] = read-out: Keratin 19 (KRT19), KRT19 (gene 3880); experiment: LTEA_HepaRG_KRT19: Life Technologies and Expression Analysis (LTEA) Assay for Keratin 19 (KRT19) using HepaRG (AID 2283512)
In short: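 Readout is qRT-PCR of KRT19 mRNA, normalized to ACTB, GAPDH and POLR2A, from HepaRG cells treated 48 h with eight-point half-log dilutions topping at 100 uM. Activity in either direction is scored relative to 0.5% DMSO vehicle.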

Measured: AC50

Hypoxia-inducible factor 1-alpha (Homo sapiens), sequence (Q16665 whole entry, looked up): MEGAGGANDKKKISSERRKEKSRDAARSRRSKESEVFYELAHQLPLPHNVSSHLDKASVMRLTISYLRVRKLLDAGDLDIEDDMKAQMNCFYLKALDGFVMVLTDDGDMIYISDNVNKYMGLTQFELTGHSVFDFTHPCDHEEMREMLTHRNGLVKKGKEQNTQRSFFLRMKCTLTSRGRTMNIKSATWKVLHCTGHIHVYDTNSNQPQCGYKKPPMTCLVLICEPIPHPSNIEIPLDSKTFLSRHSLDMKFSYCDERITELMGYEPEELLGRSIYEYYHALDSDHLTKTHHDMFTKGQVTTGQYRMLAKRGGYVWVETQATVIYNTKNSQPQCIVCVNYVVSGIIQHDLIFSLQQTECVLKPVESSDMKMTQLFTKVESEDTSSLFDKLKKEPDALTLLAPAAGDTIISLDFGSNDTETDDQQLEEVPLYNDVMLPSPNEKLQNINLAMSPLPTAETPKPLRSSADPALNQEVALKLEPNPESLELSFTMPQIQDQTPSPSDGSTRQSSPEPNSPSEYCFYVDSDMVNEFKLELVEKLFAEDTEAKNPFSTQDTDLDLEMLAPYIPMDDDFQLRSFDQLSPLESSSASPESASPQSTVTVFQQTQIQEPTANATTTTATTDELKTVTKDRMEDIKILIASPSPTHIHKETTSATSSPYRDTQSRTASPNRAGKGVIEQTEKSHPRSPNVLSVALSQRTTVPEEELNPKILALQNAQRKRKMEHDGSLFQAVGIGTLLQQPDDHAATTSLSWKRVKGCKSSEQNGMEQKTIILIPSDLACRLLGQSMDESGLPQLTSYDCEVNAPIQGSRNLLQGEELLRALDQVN

Nc1cccc2c(N)cccc12
active: [15] 73.3 µM
not listed: [19]
inactive: all other assays above

OCCC(F)(F)C(F)(F)C(F)(F)C(F)(F)C(F)(F)C(F)(F)C(F)(F)C(F)(F)F
not listed: [6] | [17]
inactive: all other assays above

CC(=O)NC1(c2cccc(F)c2)CCN(CC[C@@]2(c3ccc(Cl)c(Cl)c3)CN(c3ccccc3)C(=O)CO2)CC1
active: [2] 41.5 µM | [5] 27.9 µM | [8] 13.1 µM | [9] 49 µM | [10] 41.5 µM | [11] 76.2 µM | [14] 62.1 µM | [16] 23.1 µM | [18] 71 µM
not listed: [12] | [19]
inactive: all other assays above

CN1CCC[C@H]1c1cccnc1
not listed: [6] | [17] | [19]
inactive: all other assays above

C=C(C)C(=O)OCCC(F)(F)C(F)(F)C(F)(F)C(F)(F)C(F)(F)C(F)(F)F
not listed: [6] | [19]
inactive: all other assays above

CC(C)CCCCCCOC(=O)CCCCC(=O)OCCCCCCC(C)C
not listed: [17] | [19]
inactive: all other assays above

ClC1=C(Cl)C(Cl)(Cl)C(Cl)=C1Cl
not listed: [12] | [17]
inactive: all other assays above

CCC(=C(c1ccc(O)cc1)c1ccc(OCCN(C)C)cc1)c1ccccc1
active: [2] 93 µM | [5] 69.4 µM | [7] 91.7 µM | [8] 93.4 µM | [9] 67.9 µM | [10] 76.5 µM | [11] 91.8 µM | [12] 93.2 µM | [14] 89.3 µM | [18] 72.4 µM
inactive: [1] | [3] | [4] | HGF (gene 3082) | [13] | [19] | [15] | [16]

CCOC(=O)CC(O)(CC(=O)OCC)C(=O)OCC
not listed: [12] | [17] | [19]
inactive: all other assays above

NC(=O)N1C(=O)C(C(=O)c2cc(Cl)cs2)c2cc(F)c(Cl)cc21 (configuration not stated)
active: [1] 34.1 µM | [2] 30.4 µM | [5] 72.3 µM | [6] 22.7 µM | [7] 20.7 µM | [8] 24.8 µM | [9] 19.9 µM | [10] 16 µM | [11] 31.7 µM | [13] 29.1 µM | [19] 13.2 µM | [14] 30.3 µM | [15] 21.2 µM | [16] 90.6 µM | [18] 34.9 µM
inactive: [3] | [4] | HGF (gene 3082)

CCC(C)(C)C1CCC(O)CC1 (configuration not stated)
not listed: [12] | [19]
inactive: all other assays above

CC(C)(C)c1cccc(C(C)(C)C)c1O
not listed: [12] | [17] | [19]
inactive: all other assays above

CC(C)(C)c1ccc(O)c(C(C)(C)C)c1
active: [13] 0.0804 µM
inactive: all other assays above

Oc1cccc(O)c1
not listed: [6] | [19]
inactive: all other assays above
